PubChem BioAssay (Tox21)
Results filed as inconclusive are left out. Calls of active or inactive are those of the source. Unless noted, calls follow the shape of the dose curve; as a rule, active = well fitted curve in the direction sought with a large enough effect in the repeat runs; inconclusive = weak or mixed curves; inactive = no such curve, though single readings can be large; an effect the other way counts as inactive or inconclusive.

Legend:
[1] = qHTS assay to identify small molecule antagonists of the estrogen receptor beta (ER-beta) signaling pathway - cell viability counter screen (AID 1259382);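 also: HEK293T cells carrying ER-beta-UAS-bla reporter stimulated with estradiol; series mostly up to about 92 µM; nearly all actives have a fitted effect of over 55% in size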
In short: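 Tox21 10K library tested in qHTS format on ER-beta-bla HEK293T cells stimulated with 1nM E2; 16 hr treatment at 37C. Same-well CellTiter-Glo luminescence served as the cell viability measure.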

[2] = target: Estrogen receptor (Homo sapiens) (UniProt P03372); test: qHTS assay to identify small molecule agonists of the estrogen receptor alpha (ER-alpha) signaling pathway in the presence of an antagonist (AID 1259383; calls by dose curve; also: top concentration of the series differs between compounds; nearly all actives have a fitted effect of over 15% in size)
Chain of Estrogen receptor (Homo sapiens) (P03372 whole entry, looked up): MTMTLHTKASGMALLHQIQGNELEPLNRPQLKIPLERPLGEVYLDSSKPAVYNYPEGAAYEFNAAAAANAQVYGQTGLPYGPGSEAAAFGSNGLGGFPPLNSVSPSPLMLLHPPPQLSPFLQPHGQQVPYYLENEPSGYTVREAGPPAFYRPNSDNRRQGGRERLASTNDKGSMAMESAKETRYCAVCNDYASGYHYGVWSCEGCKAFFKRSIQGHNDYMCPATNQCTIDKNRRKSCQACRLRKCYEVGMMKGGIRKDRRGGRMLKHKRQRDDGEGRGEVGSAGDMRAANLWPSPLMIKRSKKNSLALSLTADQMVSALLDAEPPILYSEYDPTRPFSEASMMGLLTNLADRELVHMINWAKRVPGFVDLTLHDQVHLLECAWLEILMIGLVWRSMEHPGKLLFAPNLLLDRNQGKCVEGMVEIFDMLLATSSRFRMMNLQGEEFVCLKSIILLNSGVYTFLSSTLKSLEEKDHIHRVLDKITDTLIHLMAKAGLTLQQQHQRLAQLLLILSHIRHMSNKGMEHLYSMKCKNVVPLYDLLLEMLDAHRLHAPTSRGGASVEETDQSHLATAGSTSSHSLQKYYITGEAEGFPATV
In short: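 In VM7Luc4E2 cells, 4,000 per well, compounds at 15 concentrations were co-incubated 22hr at 37C with 10.0nM final ICI-182,780. Luminescence from the stably transfected 4×ERE-luciferase reporter was recorded 30min after ONE-Glo addition.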

[3] = qHTS assay to identify small molecule agonists or antagonists of the thyroid stimulating hormone receptor (TSHR) signaling pathway - wild type cell line counter screen (AID 1259384; calls by dose curve)
In short: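 Wild-type Hek293 cells, 800/well, 18 h at 37C, then compound with Ro20-1724 for 30 min RT. cAMP by HTRF (cAMP-d2/anti-cAMP cryptate), 1 h RT, fluorescence read. 15 concentrations, triplicates.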

[4] = target: Thyrotropin receptor (Homo sapiens) (UniProt P16473); test: qHTS assay to identify small molecule antagonists of the thyroid stimulating hormone receptor (TSHR) signaling pathway (AID 1259385; calls by dose curve; also: nearly all actives have a fitted effect of over 20% in size)
Chain of Thyrotropin receptor (Homo sapiens) (P16473 whole entry, looked up): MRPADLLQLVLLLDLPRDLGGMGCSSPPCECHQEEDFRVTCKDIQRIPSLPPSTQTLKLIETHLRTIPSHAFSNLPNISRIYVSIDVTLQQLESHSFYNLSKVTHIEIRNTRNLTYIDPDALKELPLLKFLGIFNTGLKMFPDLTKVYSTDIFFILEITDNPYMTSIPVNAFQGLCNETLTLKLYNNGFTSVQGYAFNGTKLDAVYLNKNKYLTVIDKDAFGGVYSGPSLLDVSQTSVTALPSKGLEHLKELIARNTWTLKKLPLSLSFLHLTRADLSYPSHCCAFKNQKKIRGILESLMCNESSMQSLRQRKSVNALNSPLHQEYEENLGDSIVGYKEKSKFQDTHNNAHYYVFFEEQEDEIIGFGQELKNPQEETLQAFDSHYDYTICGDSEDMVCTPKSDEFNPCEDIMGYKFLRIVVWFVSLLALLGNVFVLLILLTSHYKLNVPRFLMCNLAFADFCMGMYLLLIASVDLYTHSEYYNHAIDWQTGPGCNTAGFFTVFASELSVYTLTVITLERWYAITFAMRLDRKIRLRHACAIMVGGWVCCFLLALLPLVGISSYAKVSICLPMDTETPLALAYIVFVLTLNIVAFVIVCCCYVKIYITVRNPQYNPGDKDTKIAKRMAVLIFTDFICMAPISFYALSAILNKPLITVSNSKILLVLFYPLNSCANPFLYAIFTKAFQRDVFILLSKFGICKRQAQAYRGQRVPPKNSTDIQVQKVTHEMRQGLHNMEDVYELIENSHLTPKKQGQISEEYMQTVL
In short: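 TSHR-HEK293 cells (800/well) plated 18 h, then compounds with Ro20-1724 and TSH at 1.5 ng/mL final, 30 min at room temperature. cAMP quantified by HTRF (cAMP-d2/anti-cAMP-cryptate, 1 h); 15 concentrations in triplicate.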

[5] = qHTS assay to identify small molecule agonists of the estrogen receptor alpha (ER-alpha) signaling pathway in the presence of an antagonist - cell viability counter screen (AID 1259386);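 also: series mostly up to about 92 µM; cells exposed to compounds for 22 h at 37 °C before the viability read; nearly all actives have a fitted effect of over 30% in size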
In short: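 Fluorescent CellTiter-Fluor viability signal from VM7Luc4E2 cells, with the reagent added during the final hour of a 22hr compound exposure at 37C in the presence of 10.0nM ICI-182,780.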

[6] = target: Progesterone receptor (Homo sapiens) (UniProt P06401); test: qHTS assay to identify small molecule agonists of the progesterone receptor (PR) signaling pathway (AID 1346784; calls by dose curve; also: nearly all actives have a fitted effect of over 30% in size)
Chain of Progesterone receptor (Homo sapiens) (P06401 whole entry, looked up): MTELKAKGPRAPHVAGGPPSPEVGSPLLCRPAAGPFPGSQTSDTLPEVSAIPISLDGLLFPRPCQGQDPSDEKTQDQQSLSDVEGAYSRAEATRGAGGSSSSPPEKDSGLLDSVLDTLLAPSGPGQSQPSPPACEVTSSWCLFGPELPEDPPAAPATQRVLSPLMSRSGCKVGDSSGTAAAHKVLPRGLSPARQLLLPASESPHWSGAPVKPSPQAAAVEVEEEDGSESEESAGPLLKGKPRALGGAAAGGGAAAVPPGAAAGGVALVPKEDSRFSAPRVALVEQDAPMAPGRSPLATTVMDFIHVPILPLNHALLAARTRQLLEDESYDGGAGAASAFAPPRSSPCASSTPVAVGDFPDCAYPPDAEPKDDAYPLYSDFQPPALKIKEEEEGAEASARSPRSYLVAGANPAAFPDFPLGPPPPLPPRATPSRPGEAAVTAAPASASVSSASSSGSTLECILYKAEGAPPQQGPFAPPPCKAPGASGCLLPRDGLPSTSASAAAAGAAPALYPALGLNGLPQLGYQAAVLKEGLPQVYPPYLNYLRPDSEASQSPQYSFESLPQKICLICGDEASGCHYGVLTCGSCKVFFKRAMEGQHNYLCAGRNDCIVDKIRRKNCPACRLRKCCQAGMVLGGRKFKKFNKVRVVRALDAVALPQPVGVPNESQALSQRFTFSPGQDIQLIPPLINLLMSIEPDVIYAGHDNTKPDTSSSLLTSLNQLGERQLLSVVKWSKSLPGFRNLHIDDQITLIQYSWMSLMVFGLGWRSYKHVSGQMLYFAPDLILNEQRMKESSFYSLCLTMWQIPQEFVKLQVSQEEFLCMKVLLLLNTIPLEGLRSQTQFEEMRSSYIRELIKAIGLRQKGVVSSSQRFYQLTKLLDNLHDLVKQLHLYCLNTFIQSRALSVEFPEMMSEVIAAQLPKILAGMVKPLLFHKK
In short: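 Beta-lactamase reporter read-out: after 16 hr compound treatment at 37C and a further 2 hr at room temperature with LiveBLAzer B/G FRET substrate, fluorescence was measured in PR-UAS-bla HEK 293T cells grown in 2% charcoal-stripped serum.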

[7] = target: Progesterone receptor (Homo sapiens) (UniProt P06401); test: qHTS assay to identify small molecule antagonists of the progesterone receptor (PR) signaling pathway (AID 1346795; active = well fitted inhibition curve with a large enough effect in the signal ratio in the repeat runs, not every such curve was filed as active; the % refers to the signal ratio)
In short: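 Read-out is fluorescence from the LiveBLAzer B/G FRET substrate, cleaved by a UAS-controlled beta-lactamase in PR-UAS-bla HEK293T cells after 16 hr exposure to compound plus 1 nM promegestone (final), followed by 2 hr at room temperature.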

[8] = qHTS assay to identify small molecule agonists of the progesterone receptor (PR) signaling pathway - cell viability counter screen (AID 1346799; calls by dose curve; also: nearly all actives have a fitted effect of over 45% in size)
In short: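 Luminescence from CellTiter-Glo, added after the beta-lactamase FRET read in the same wells, gave cytotoxicity in PR-UAS-bla HEK293T cells treated with compounds for 16 hr at 37C.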

[9] = qHTS assay to identify small molecule antagonists of the TGF-beta/Smad signaling pathway - cell viability counter screen (AID 1346824); also: nearly all actives have a fitted effect of over 50% in size
In short: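 SBE-bla HEK 293T cells, incubated overnight, then compound plus 0.25 ng/mL TGF-beta1 (stock added) for 5 hr at 37 C. Viability was read in the same wells by CellTiter-Glo luminescence after 30 min at room temperature.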

[10] = qHTS assay to identify small molecule agonists of the TGF-beta/Smad signaling pathway - cell viability counter screen (AID 1346829); also: top concentration of the series differs between compounds; nearly all actives have a fitted effect of over 45% in size
In short: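 Same-well cytotoxicity: CellTiter-Glo added after the 2 hr room-temperature beta-lactamase substrate step, luminescence measured 30 min later; cells had 5 hr of compound at 37 C.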

[11] = qHTS assay to identify small molecule agonists of the TGF-beta/Smad signaling pathway (AID 1346859; active = well fitted activation curve with a large enough effect in the signal ratio in the repeat runs, not every such curve was filed as active; the % refers to the signal ratio; also: series mostly up to about 77 µM)
In short: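 SBE-bla HEK 293T, 4,000 cells/well, plated o/n; cpd in DMSO, 5 hr, 37 C/5% CO2; B/G FRET substrate 2 hr RT; ex 405, em 460/530 nm.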

[12] = target: Thyrotropin-releasing hormone receptor (Homo sapiens) (UniProt P34981); test: qHTS assay to identify small molecule antagonists of the thyrotropin-releasing hormone receptor (TRHR) signaling pathway (AID 1346877; active = well fitted inhibition curve with a large enough effect in the repeat runs, not every such curve was filed as active; also: series mostly up to about 51 µM)
Chain of Thyrotropin-releasing hormone receptor (Homo sapiens) (P34981 whole entry, looked up): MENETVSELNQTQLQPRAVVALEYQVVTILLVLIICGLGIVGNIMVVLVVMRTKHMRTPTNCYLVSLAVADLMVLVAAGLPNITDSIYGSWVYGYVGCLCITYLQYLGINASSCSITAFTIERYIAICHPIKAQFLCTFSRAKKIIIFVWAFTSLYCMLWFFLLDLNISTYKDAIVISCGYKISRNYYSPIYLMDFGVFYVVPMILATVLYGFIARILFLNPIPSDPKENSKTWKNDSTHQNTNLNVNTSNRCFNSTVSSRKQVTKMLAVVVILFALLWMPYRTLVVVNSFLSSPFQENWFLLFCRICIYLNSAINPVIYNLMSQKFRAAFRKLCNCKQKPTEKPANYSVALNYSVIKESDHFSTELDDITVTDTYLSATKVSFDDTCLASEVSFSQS
In short: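 In this cell-based calcium flux format, HEK293 cells expressing TRHR received test compound for 5 min before the agonist TRH (1 nM final). Dye loading lasted 2 h at 37 °C.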

[13] = target: Thyrotropin-releasing hormone receptor (Homo sapiens) (UniProt P34981); test: qHTS assay to identify small molecule agonists of the thyrotropin-releasing hormone receptor (TRHR) signaling pathway (AID 1346891; calls by dose curve; also: series mostly up to about 58 µM)
In short: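 Intracellular calcium rise, read as fluorescence every second for 3 min, served as the agonist signal in dye-loaded HEK293 cells expressing TRHR; each compound ran at 15 concentrations in triplicate.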

[14] = Human pregnane X receptor (PXR) small molecule agonists, qHTS cell viability counter screen (AID 1346977); also: nearly all actives have a fitted effect of over 50% in size
In short: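 PXR-Luc HepG2, 2,000 cells/well, 5% charcoal-stripped FBS; 5hr settle; cpd 24hr, 37C/5% CO2; CellTiter-Fluor at 23hr, read 1hr later (fluorescence).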

[15] = Caspase-3/7 induction in HepG2 cells by small molecules, qHTS assay (AID 1346978); also: nearly all actives have a fitted effect of over 15% in size
In short: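 Wild-type HepG2 cells, 2,000/well, settled 5 hr at 37 C and 5% CO2, then compound-treated for 17 hr; caspase-3/7 activity read by luminescent Caspase-Glo 3/7 after 30 min at room temperature.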

[16] = Caspase-3/7 induction in CHO-K1 cells by small molecules, qHTS cell viability counter screen (AID 1346979); also: nearly all actives have a fitted effect of over 35% in size
In short: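 Cells (CHO-K1, wild type) are plated at 1,500 per well and incubated 5hr. Test compounds in DMSO are then pinned in, followed by 16hr at 37C and 5% CO2. Viability is read by CellTiter-Fluor fluorescence after 1hr.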

[17] = Caspase-3/7 induction in CHO-K1 cells by small molecules, qHTS assay (AID 1346980); also: nearly all actives have a fitted effect of over 15% in size
In short: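 Wild-type CHO-K1 cells exposed to compounds for 17hr at 37 C, 5% CO2. Caspase-3/7 activity then measured by Caspase-Glo 3/7 luminescence after 30min at room temperature.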

[18] = Caspase-3/7 induction in HepG2 cells by small molecules, qHTS cell viability counter screen (AID 1346981); also: series mostly up to about 92 µM; nearly all actives have a fitted effect of over 30% in size
In short: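 Counter screen for cytotoxicity: HepG2 exposed 16 hr to compounds, then CellTiter-Fluor viability signal (fluorescence, 1 hr reagent incubation).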

[19] = qHTS assay to identify small molecule antagonists of the progesterone receptor (PR) signaling pathway - cell viability counter screen (AID 1346798);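 also: HEK293T PR-UAS-bla cells stimulated with the agonist R5020; series mostly up to about 92 µM; nearly all actives have a fitted effect of over 50% in size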
In short: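 HEK293T PR-UAS-bla, 2% charcoal-stripped FBS; 4 hr pre-plate; cpd + R5020, 16 h 37C; LiveBLAzer read first; then CellTiter-Glo 30 min RT, luminescence.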

Measured: Potency

O=C1CCCCO1
not listed: [19]
inactive: all other assays above

CCCCCCCCCCCCCCCCCC#N
not listed: [12] | [13] | [19]
inactive: all other assays above

CC(C)Cn1cnc2c1c(=O)n(C)c(=O)n2C
not listed: [6] | [7] | [8]
inactive: all other assays above

CSc1cnccn1
not listed: [16] | [19]
inactive: all other assays above

CCCC(CC)c1ccccc1 (stereo not drawn)
not listed: [10] | [12] | [13] | [14] | [19]
inactive: all other assays above

O=C=NCC1CCCC(CN=C=O)C1 (stereo not drawn)
not listed: [6] | [7]
inactive: all other assays above

COc1cc2c(cc1OC)CN(C(=O)[C@H](C)N[C@@H](CCc1ccccc1)C(=O)O)[C@H](C(=O)O)C2
not listed: [19]
inactive: all other assays above

NCCOCCN
not listed: [7] | [10] | [19]
inactive: all other assays above

CC(C)CO
not listed: [6] | [7] | [9] | [19]
inactive: all other assays above

COCCc1ccccn1
not listed: [5]
inactive: all other assays above

CN(C)C(C)(C)CO
not listed: [9] | [10] | [16]
inactive: all other assays above

CC(=O)CCc1ccc(OC(C)=O)cc1
not listed: [5]
inactive: all other assays above

CCCCCCCCCOC(=O)c1ccccc1C(=O)OCCCCCCCCC
not listed: [8] | [10] | [16]
inactive: all other assays above

Nc1nnnn1-c1ccccc1
not listed: [19]
inactive: all other assays above

C[Si]1(C)O[Si](C)(C)O[Si](C)(C)O[Si](C)(C)O[Si](C)(C)O1
not listed: [7] | [19]
inactive: all other assays above

COc1cc(/C=C/C(N)=O)cc(OC)c1OC
not listed: [7]
inactive: all other assays above

CC(C)COC(=O)c1ccccc1
not listed: [7] | [8] | [10] | [19]
inactive: all other assays above
